Sampled rows, rich in hits. Any-hit rate of the full collection: about 5.4%.
LASV entry inh: inhibitors of Lassa virus binding or cell entry. 300,000 compounds, 1.2% hits. AID 540256. Potency, µM (doses to about 37.9 µM), for inactives: at the highest dose activity change, negative = inhibition, actives largely listed as inhibitors. Lassa virus pseudotype entry inhibition, cell reporter; calls by dose curve; tested in HEK293 cells; also: nearly all actives have a fitted effect of over 50% in size
Sm TGR block: inhibitors of Schistosoma mansoni thioredoxin glutathione reductase; Q962Y6; purified TGR, DTNB reduction, TNB absorbance 405 nm; Potency, µM (series often up to 114 µM), inactives show at the top dose activity change, negative = inhibition, most hits filed as inhibitors; 360,000 compounds, 3% hits; AID 485364; active = well fitted inhibition curve with a large enough effect; inconclusive = small, poorly fitted or top-dose-only effect; inactive = no such curve, though single readings can be large or run the other way; also: nearly all actives have a fitted effect of over 60% in size
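Kinetic colorimetric format: TGR-catalysed, NADPH-driven DTNB reduction monitored via TNB absorbance. Enzyme dispensed at 20 nM; compound exposure 15 min at room temperature before reaction start.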
FMDV antiviral: antivirals against foot and mouth disease virus; FMDV antiviral cell-based qHTS; Potency, µM (titrated, usually from 57.9 µM), for inactives: at the highest dose activity change, negative = inhibition, actives largely listed as inhibitors; 410,000 compounds, 1.2% hits; calls by dose curve; tested in HEK293T cells; also: read-out not given here; nearly all actives have a fitted effect of over 45% in size
Vaccinia mCherry: inhibitors of vaccinia virus infection (mCherry reporter signal) | Vaccinia virus mCherry reporter infection, fluorescence | Potency, µM (top dose mostly 36.5 µM), without a hit: at the highest dose activity change, negative = inhibition, actives largely listed as inhibitors | 310,000 compounds, 0.63% hits; calls by dose curve; tested in A549 cells; also: nearly all actives have a fitted effect of over 35% in size
MARV entry inh: blocks Marburg virus binding to or entry into cells; Potency, µM (series often up to 37.8 µM), without a hit: at the highest dose activity change, negative = inhibition, most hits filed as inhibitors; 300,000 compounds, 1.8% hits; Marburg virus pseudotyped entry inhibition, cell reporter; calls by dose curve; tested in HEK293 cells
VACV Venus inh: vaccinia inhibition (Venus reporter); Vaccinia virus Venus reporter expression, fluorescence; Potency, µM (doses to about 36.5 µM), for the others: at the highest dose activity change, negative = inhibition, most hits filed as inhibitors; 330,000 compounds, 0.46% hits; calls by dose curve; tested in A549 cells; also: nearly all actives have a fitted effect of over 30% in size
The depositor's hits bear a star; i = inactive; ? = inconclusive; · = no result given; [ ] = dose if it differs, or a comment. % is scaled to controls: 0 for no effect and ±100 for the full control effect; potency is read from the fitted curve at half-maximal effect.

SMILES | LASV entry inh | Sm TGR block | FMDV antiviral | Vaccinia mCherry | MARV entry inh | VACV Venus inh
CN1/C(=C/C=C/c2n(C)c3cc([N+](=O)[O-])c([N+](=O)[O-])cc3[n+]2C)C(C)(C)c2ccccc21 | · | · | ? | -23% | · | 51%
COCCN(C)C(=O)c1cnn(-c2nccc(-c3cc(OC)ccc3OC)n2)c1C | · | · | 22% | i | · | -3%
CC1CCN(CCCCOc2ccc(C(=O)c3ccccc3)cc2)CC1 | 16µM* | 0% | -16% | -11% | ? | -11%
COc1ccc(OC)c(S(=O)(=O)N2CCC(C(=O)Nc3ccc(C)c(C)c3)CC2)c1 | -24% | 2% | 25µM* | · | ? | ·
Cc1ccc(CCN2CC(C(=O)NCc3ccco3)CC2=O)cc1 (stereo not drawn) | -8% | 45µM* | -16% | · | -6% | -4%
O=C(Cc1sc(Nc2ccccc2)nc1-c1ccccc1)NCc1ccccn1 | · | 25µM* | 58% | -22% | 16%[46.1 µM] | -11%
CCCCCCCNC(=O)C1(CC2CC(c3ccc(Cl)cc3)=NO2)CCNCC1 (stereo not drawn) | · | 40µM* | -25% | ? | · | ?
O=C(Nc1cccc(C(F)(F)F)c1)c1ccc2nc(-c3ccco3)c(-c3ccco3)nc2c1 | -7% | 3.5µM* | ? | -12% | -11% | -3%
O=S(=O)(c1ccccc1)c1nnn2c1nc(Nc1ccccc1)c1cc(Cl)ccc12 | · | 3% | 0% | ? | 8%[46.1 µM] | ?
Cc1ccccc1CN1C(=O)C(O)(CC(=O)c2ccccc2)c2cc(Cl)ccc21 (stereo not drawn) | -4%[46.1 µM] | 17% | 3% | -1%[7.34 µM] | · | -12%[7.34 µM]
CCCCCCNC(=O)c1cc(-c2ccco2)nc2ccccc12 | -1% | 3.2µM* | -28% | · | -25% | ·
Cc1ccc(CNC(=O)C2CCN(S(=O)(=O)c3cccs3)CC2)o1 | -2% | 5.6µM* | 6% | · | 14% | ·
COc1cc(C=NO)nc(-c2ccccn2)c1 | 1.3µM* | · | -8% | ? | ? | ?
CC(=O)Nc1ccc(N=Nc2ccccc2)cc1 | 3% | -18% | 5% | -27% | ? | -11%
COc1ccc(C2C=C(c3ccccc3)Nc3nc(NS(=O)(=O)c4ccccc4)nn32)cc1 (stereo not drawn) | 1%[46.1 µM] | -2% | 1% | ? | 5%[46.1 µM] | -28%
Cc1ccc(-n2nc(C(=O)Nc3cccc(C#N)c3)c3c4ccccc4n(C)c3c2=O)cc1 | 4%[46.1 µM] | 5% | -16% | -12% | 26%[46.1 µM] | -2%
CCCC(C)c1nnc(NC(=O)CCS(=O)(=O)c2ccccc2)s1 (stereo not drawn) | · | 89µM* | ? | ? | 8%[46.1 µM] | ?
N=c1n(CCN2CCCCC2)c2ccccc2n1CC(O)c1ccc(Cl)c(Cl)c1 (stereo not drawn) | ? | -13% | · | ? | 5.8µM* | 11µM*
COc1ccc(-c2nc(SCC(=O)Nc3cccc(C(C)=O)c3)n[nH]2)cc1 | -14%[46.1 µM] | 0% | 0% | -14% | · | -14%
COc1nn(-c2ccccc2)c(=O)c(Cl)c1Cl | ? | 22µM* | 14µM* | ? | ? | 28µM*
C[N+](C)(C)CC1CCCC(C[N+](C)(C)C)C1=O (stereo not drawn) | ? | · | ? | -12% | 10µM* | -2%
COc1ccc(CN(CCN(C)C)c2ncccn2)cc1 | · | · | -2% | -13% | · | ?
CCCCN(C)C(=O)c1cc2cc3ccc(OC)cc3nc2s1 | ? | 14% | -51% | · | 10µM* | ·
COC(=O)c1ccc(-n2c(CCC(=O)O)ccc2-c2ccc(C)cc2)cc1 | 17%[46.1 µM] | 28µM* | ? | 0% | -27%[46.1 µM] | 8%
O=[N+]([O-])c1cc(Cl)c2cccnc2c1O | -22%[46.1 µM] | · | -29% | 28µM* | ? | ?
SMILES | LASV entry inh | Sm TGR block | FMDV antiviral | Vaccinia mCherry | MARV entry inh | VACV Venus inh
CC(C)Oc1ccc(C(=O)Nc2ccc3c(c2)CCCN3C(=O)c2cccs2)cc1 | ? | 2% | 22µM* | ? | · | ?
COC(=O)c1ccccc1NC(=S)NC(=O)c1ccccc1 | 3% | 11µM* | 0% | · | -3% | -6%
COc1cc(CC(=O)Nc2nc(-c3ccccc3)c(C(C)=O)s2)cc(OC)c1OC | ? | 6% | -26% | -27% | -13% | -16%
CN(c1ccc(C(=O)N2CCN(Cc3ccc4c(c3)OCO4)CC2)cc1)S(=O)(=O)c1ccccc1 | -27% | -26% | ? | · | ? | ·
Cc1oc(/N=C/c2ccccc2O)c(C#N)c1C | 15%[14.3 µM] | -22% | -14% | i | 1% | 1%
CSc1nc2ccc(NC(=O)NC(=O)c3c(F)cccc3F)cc2s1 | -3% | -1% | 29% | i | -25% | -9%
O=C(Nc1nc(-c2ccccn2)cs1)c1ccc(-c2ccccc2F)o1 | · | 25µM* | 12% | · | · | ·
Cc1nc2ccccc2c(=O)n1/N=C/c1ccc2ccccc2c1O | · | 9% | ? | · | · | ·
Cc1ccc(-c2ccc(CCC(=O)O)n2-c2cccc(C(=O)O)c2)cc1 | · | 13µM* | 9% | · | · | ·
CCOc1ccc(C(C)=O)cc1N1C(=O)C2C3C=CC(C3)C2C1=O (stereo not drawn) | 8% | ? | 17% | · | 8% | ·
Cn1c(/C(C#N)=C/c2ccncc2)nc2ccccc21 | · | · | 16µM* | · | · | ·
O=C(O)CCc1ccc(-c2ccc(Br)cc2)n1CC(=O)O | 14% | ? | 11% | -7% | ? | -3%
CCN(CC)CCC[C@H](C)N=C(c1ccccc1)c1c(O)n(C)c(=O)n(C)c1=O | · | · | · | · | -2% | ·
CCCCN1C(=O)C(O)(c2c[nH]c3ccccc23)c2cc(Br)ccc21 (stereo not drawn) | -16%[46.1 µM] | 1% | -12% | -19% | ? | -18%
Cc1c(-c2ccc(F)cc2)nc(N)c(C#N)c1-c1cccs1 | -23% | -2% | -8% | · | -16% | ·
Cn1c(C(=O)N2CCCC(C(=O)NCCCSC3CCCCC3)C2)cc2sccc21 (stereo not drawn) | 13µM* | 4% | ? | -28% | ? | ?
CCN(CC(=O)Nc1ccc(OC)c(OC)c1)CC(=O)Nc1ccccc1C(F)(F)F | -27%[46.1 µM] | ? | -17% | i | -2%[46.1 µM] | -16%
CN1CCc2nc(SCc3ccccc3Br)c(C#N)cc2C1 | -13% | 22µM* | -2% | · | -8% | ·
O=C(/C=C/c1ccccc1)c1cc(Br)ccc(=O)c1O | ? | 3.2µM* | ? | · | 20µM* | ?
COc1ccc(OC)c(NC(=O)Cn2c(CCC(=O)O)ccc2-c2ccc(C)cc2)c1 | -27%[46.1 µM] | -27% | -12% | i | -10%[46.1 µM] | -7%
COCCN1C(=O)NC(c2cccc(C(F)(F)F)c2)C(C(C)=O)=C1C (stereo not drawn) | · | · | · | · | 11%[14.2 µM] | ·
CCc1ccc(CNc2ncc(-c3cccc(OC)c3)n2C)cc1 | ? | -5% | -29% | ? | ? | ?
CN(C)/C=N/c1nc(-c2ccc3c(c2)OCO3)cs1 | ? | 8% | 37% | i | -8%[46.1 µM] | -2%
CCCn1c(CCC(=O)Nc2cc(Cl)c(OC)cc2OC)nc2cccnc21 | 2%[46.1 µM] | -3% | -6% | -5% | ? | -8%
O=C(CCS(=O)(=O)c1ccccc1)Nc1ncc([N+](=O)[O-])s1 | 15%[46.1 µM] | 45µM* | 31% | -12% | -7%[46.1 µM] | ?

Source: PubChem (National Center for Advancing Translational Sciences (NCATS))
